Data taken from PubChem BioAssay AID2401 (Southern Research Specialized Biocontainment Screening …, 2010).
The whole screen tested about 2,200 compounds, of which about 530 (24%) were called active.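 The calls were made as follows: active = inhibition above a set limit at one or more concentrations of the dose series; inactive = inhibition under that limit at every dose.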 Not all results are given here. Measured potencies and affinities stand elsewhere.

Assay: nmpC-GFP reporter counter-screen in S. Typhimurium, dose response, counter-screen for PhoP regulon inhibitor project, Salmonella Typhimurium, GFP fluorescence (AID 2401);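 also: S. typhimurium with Mg-insensitive nmpC-GFP reporter grown at 10 µM Mg2+; drop in reporter fluorescence reflects general culture growth inhibition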
Conditions: 4 h; series mostly up to 150 µM

Compound | outcome
O=C1CSC(=S)N1c1ccc(F)cc1 | inactive
O=C1N=c2ccccc2=C1c1[nH]c(=S)[nH]c1O | inactive
Cc1ccccc1-n1nc(-c2ccc(N)cc2)cc1N | inactive
CC(=O)N(Cc1ccc(Cl)cc1)c1cnccn1 | inactive
NCCCC[C@H]1CN=C(N)N1CCC12CC3CC(CC(C3)C1)C2 | inactive
CCN(c1ccc(OCC(=O)OCC(=O)Nc2ccc(F)c(F)c2F)cc1)S(=O)(=O)c1ccccc1 | inactive
COc1ccc2nc(SCC(=O)N(C)C3CCCCC3)c(C#N)cc2c1 | inactive
CC1CCC(NC(=O)C2c3ccccc3C(=O)N2Cc2cccs2)CC1 (stereo not given) | inactive
Cc1ccc(Nc2nc(CSc3nnc(-c4ccc(F)cc4)n3C)cs2)cc1 | inactive
CCOc1ccc(NC(=O)Nc2cccs2)cc1 | inactive
CC(=O)c1sc(NC(=O)COc2ccc([N+](=O)[O-])cc2)nc1C | inactive
CCOC(=O)C1=C(C)NC(=O)NC1c1ccsc1 (stereo not given) | inactive
O=C1c2ccccc2C(=O)N1c1cccc(-c2csc(Nc3ccc4c(c3)OCO4)n2)c1 | inactive
COC(=O)Cn1cc(C(=O)c2ccco2)c2ccccc21 | inactive
COC(=O)c1sccc1NC(=O)c1csc2c1CCCC2 | inactive
COCCNC(=O)CSCc1c(F)cccc1Cl | inactive
Cn1ncc(Br)c1C(=O)NCc1cccs1 | inactive
CCOC(=O)c1cnc(SCC(=O)Nc2ccc(N3CCOCC3)c(Cl)c2)nc1N | inactive
CCOC(=O)N1CCC(NC(=O)CCC(=O)c2ccccc2)CC1 | inactive
CNC(=O)c1ccc(-c2ccc(F)cc2)s1 | inactive
CCCCOC(=O)CSc1nc2c(c(=O)[nH]c(=O)n2C)n1C/C=C(\C)Cl | inactive
CCCN(CCC)CCCNS(=O)(=O)c1ccc2c(c1)oc(=O)n2C | inactive
O=C1c2[nH]nc(-c3ccccc3O)c2C(c2ccc(F)cc2)N1Cc1ccco1 (stereo not given) | inactive

Compound | outcome
COc1ccc(NC(=O)CSc2nnc(-c3cccs3)n2Cc2ccco2)cc1OC | inactive
COc1ccc(OC)c(C2C=C(C34CC5CC(CC(C5)C3)C4)NC(=S)N2)c1 (stereo not given) | inactive
CCn1c(Cc2ccccc2)nnc1SCC(=O)Nc1ccc(S(N)(=O)=O)cc1 | inactive
Cc1cc(C)nc(/N=C(\N)Nc2ccc(SC(F)F)cc2)n1 | inactive
Cc1[nH][nH]c(=O)c1C(c1ccc(O)c([N+](=O)[O-])c1)c1c(C)[nH][nH]c1=O | inactive
CCCc1[nH][nH]c(=O)c1C(c1ccc(Br)cc1)C(C#N)C#N (stereo not given) | inactive
CN(CCC(=O)Nc1ccc(Br)cc1)Cc1ccccc1 | inactive
CCCc1nc2c(o1)CC(CC(C)SCC)CC2=O (stereo not given) | inactive
O=C(Nc1ccc(Cl)cc1)N1CC=CCC1 | inactive
C/C(=N/NC(=O)Cc1cccn1C)c1ccccc1 | inactive
Nc1ccc2nc(SCC(=O)Nc3ccc(N4CCOCC4)c(Cl)c3)sc2c1 | inactive
COc1cccc(NS(=O)(=O)c2c(C)cc(C)cc2C)c1 | inactive
COc1ccc(-c2ccc(C#N)c(SCC(=O)NCCc3ccccc3)n2)cc1OC | inactive
Cc1ccc(Nc2nc(Cl)nc(N(C)C#N)n2)cc1 | inactive
c1csc(C2Nc3cccc4cccc(c34)N2)c1 | inactive
Clc1ccc(OCCn2ccnc2)c2ccccc12 | inactive
CCOCC(=O)Nc1ccc(F)c(F)c1 | inactive
Cc1ncoc1C(=O)Nc1cccc(Cl)c1 | inactive
COCCNC(=S)N(Cc1cccnc1)Cc1ccc(OC)c(OC)c1 | inactive
O=C1NC(=O)C(=C2CCCCCC2)S1 | inactive
Nc1cc(N2CCCCC2)c(Cl)cc1[N+](=O)[O-] | inactive
Cc1ccc(N2C(=O)CC(Nc3ccccc3)C2=O)cc1 (stereo not given) | inactive
COc1ccc(-c2nnc(SCCC(=O)O)n2-c2ccccc2)cc1 | inactive

Compound | outcome
Nc1nc(-c2ccc3c(c2)OCCO3)cs1 | inactive
Cc1ccc(C)c(NC(=S)NCCSc2ccc(Cl)cc2)c1 | inactive
CCc1cc2c(NCCC(=O)O)nc(C)nc2s1 | inactive
CC(=O)Nc1ccc(-c2nnc(SCc3c(C)cc(C)cc3C)n2C)cc1 | inactive
c1ccc(CSc2snnc2-c2ccccc2)cc1 | inactive
CCn1c(SCC(=O)Nc2ccc3c(c2)oc2ccccc23)nnc1-c1ccc(N)cc1 | inactive
NNC(=O)CNC(c1ccccc1)c1cc(Br)ccc1NC(=O)c1ccc(Br)cc1 (stereo not given) | inactive
Cc1cccc(N2CCN(CC(=O)Nc3nccs3)CC2)c1C | inactive
FC(F)(F)c1cccc(NC(=S)NCCN2CCOCC2)c1 | inactive
Cc1cc(C)cc(-n2c(C)cc(C=C(C#N)C#N)c2C)c1 | inactive
CCOC(=O)C1=C(C)Nc2nc3ccccc3n2C1c1cccs1 (stereo not given) | inactive
Cc1ccc(C(=O)Oc2cccc(NC(=O)c3cccs3)c2)cc1S(=O)(=O)N1CCOCC1 | inactive
COc1c(Cl)cnn(-c2ccc(C)cc2)c1=O | inactive
CCc1c(C)c2cc(Cl)c(O)c(CN3CCCCC3)c2oc1=O | inactive
CCc1ccc(NC(=O)c2noc3c2CCc2ccccc2-3)cc1 | inactive
C=CCOc1ccc(/C=N/NC(=O)CN(c2cc(Cl)ccc2OC)S(=O)(=O)c2ccc(C)c([N+](=O)[O-])c2)cc1 | inactive
O=C(NCCc1cn2ccccc2n1)c1ccccc1F | inactive
Cc1nc(SCC(=O)NC(C)c2ccccc2)c2oc3ccccc3c2n1 (stereo not given) | inactive
COc1ccc(C(=O)N2CCc3cc(OC)c(OC)cc3C2)cc1OC | inactive
Cc1ccc(S(=O)(=O)NNC(=O)c2ccc(O)cc2)cc1 | inactive
CCOC(=O)c1sc(NC(=O)Nc2ccc(Cl)cc2)cc1C | inactive
CCc1ccc2[nH]c(=O)c(CN(Cc3ccccc3)C(=O)Nc3ccccc3OC)cc2c1 | inactive
COc1ccccc1N1CCN(C(=O)c2cccc3c(=O)c(C)c(-c4ccccc4)oc23)CC1 | inactive

Compound | outcome
COc1ccccc1NC(=S)NC(=O)C(C)(C)C | inactive
CCN1C(=O)N/C(=C/c2ccc(Sc3ccc(C)cc3)o2)C1=O | inactive
CC(=O)c1cccc(NC(=O)Nc2cc3sccc3n2C)c1 | inactive
COc1cc(C2SCC(=O)N2c2nnc(C34CC5CC(CC(C5)C3)C4)s2)cc(OC)c1OC (stereo not given) | inactive
Brc1ccc(OCCn2ccnc2)cc1 | inactive
CCCCNC(=O)OC1CCS(=O)(=O)C1 (stereo not given) | inactive
O=c1c(Cl)c(Cl)cnn1Cc1ccccc1Cl | inactive
Cc1ccc(S(=O)(=O)N(CC(=O)N=Nc2c(O)[nH]c3ccccc23)c2ccc(C)c(C)c2)cc1 | inactive
Cc1ccccc1C(=O)N(C)Cc1ccccc1 | inactive
CCc1nc2cc(Cl)c(Cl)cc2[nH]1 | inactive
O=C(Cn1nc(Cc2cccnc2)c2ccccc2c1=O)NCc1ccc2c(c1)OCO2 | inactive
O=C(O)c1cc(NCc2ccc3c(c2)OCO3)ccc1N1CCOCC1 | inactive
Cc1ccc(S(=O)(=O)c2cn(Cc3ccc(F)cc3)c3cc4c(cc3c2=O)OCO4)cc1 | inactive
CCn1cc(C(=O)O)c(=O)c2cc(Br)ccc21 | inactive
COc1ccc(OC)c(-c2cc(C(=O)Nc3c(C)nn(Cc4ccccc4)c3C)no2)c1 | inactive
CCS(=O)(=O)Nc1cc(C(=O)OC)ccc1C(=O)OC | inactive
Cn1nnnc1SCC(=O)NC1CCCCC1 | inactive
COC(=O)c1ccc(NC(=S)Nc2ccc3ccccc3c2)cc1 | inactive
Cc1nn2c(=O)cc(CSc3nc4ccccc4[nH]3)nc2s1 | inactive
CCn1ncc(/C=C/C(=O)NCc2cn(C)nc2C)c1C | inactive
COc1ccc(S(=O)(=O)N2CCN(Cc3ccccc3)CC2)cc1 | inactive
CCN(CC)S(=O)(=O)c1ccc2[nH]cc(C(=O)NCCc3ccccc3)c(=O)c2c1 | inactive
CN(c1ccccc1)S(=O)(=O)c1ccc(C(=O)Nc2nnc(-c3ccc(F)cc3)o2)cc1 | inactive

Compound | outcome
Cc1ccc(C)c(NC(=O)C(Sc2nnc(-c3cccs3)o2)c2ccccc2)c1 (stereo not given) | inactive
Oc1ccc(Br)cc1-c1nc2cnccn2c1NC1CCCCC1 | inactive
O=C(Nc1ccccn1)NC1CCCCC1 | inactive
COc1ccc(N2C(=O)C3CCCN3C2c2cccc(C)c2)cc1Cl (stereo not given) | inactive
O=C(/C=C/c1ccco1)N/C(=C\c1ccccc1)C(=O)NCCc1nc2ccccc2[nH]1 | inactive
CC(C(=O)NC1CCCc2ccccc21)N1CCN(Cc2ccc3c(c2)OCO3)CC1 (stereo not given) | inactive
Cc1ccccc1Nc1nnc(SCC(=O)NC2CCCc3ccccc32)s1 (stereo not given) | inactive
Cc1ccc(CNc2oc(-c3cccs3)nc2C#N)cc1 | inactive
CN(CC(=O)N1CCN(c2ccccn2)CC1)S(=O)(=O)c1ccc2ccccc2c1 | inactive
COc1ccc(C2C(C#N)=C(N)OC3=C2C(=O)CCC3)cc1Cn1cc([N+](=O)[O-])cn1 (stereo not given) | inactive
COc1ccc(Nc2nnc(SCc3cn4c(C)cccc4n3)s2)cc1 | inactive
Clc1ccc(Nc2ccc(NCc3ccccc3)nn2)cc1 | inactive
Cc1cc(N/N=C/c2cccc(Cl)c2)nc(NCc2ccccc2)n1 | inactive
Cc1ccc(NC(=O)CSc2nnc(C3CCCCC3)n2N)cc1F | inactive
CCOc1ccc2nc(COC(=O)c3ccco3)c(C(C)=O)[n+]([O-])c2c1 | inactive
O=C(Nc1ccc(Br)cc1)c1ccc(F)c(S(=O)(=O)NCc2cccs2)c1 | inactive
NCCCCCc1nnc(SCc2ccc(Cl)c(Cl)c2)o1 | inactive
O=C(Cn1cc[n+](CC(=O)c2ccccc2)c1)c1ccccc1 | inactive
CC(C)(C)c1n[nH]c(=S)n(/N=C/c2cccs2)c1=O | inactive
N#CC1=C(N)SC(N)=C(C#N)C1c1ccc([N+](=O)[O-])cc1 | inactive
Cc1cc(Oc2ccc(-c3nnc(-c4ccccc4)o3)cc2[N+](=O)[O-])ccc1Cl | inactive
Cc1ccccc1OCCSCc1nc2ccccc2[nH]1 | inactive
O=C(CCN1C(=O)c2ccccc2S1(=O)=O)Nc1ccc2c(c1)OCCO2 | inactive
